DT40 TDP1 CPT: growth inhibition of DT40 Tdp1-/-;hTDP1 cells with camptothecin (screen for TDP1 inhibitors). chicken DT40 Tdp1-/-;hTDP1 cells + 20 nM CPT, ATP luminescence, 48 h. Potency, µM (series often up to 46.2 µM), usual class: inhibitors. actives 12% (n = 420,000). AID 686979; note: nearly all actives have a fitted effect of over 55% in size
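Cell growth measured by CellTiter-Glo luminescence after a minimum 48 h, 37 C compound exposure with 20 nM CPT in Tdp1-knockout DT40 cells stably expressing hTDP1, seeded 400/well; qHTS titration format.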
PLK1 PBD inh: inhibitors of human PLK1 polo-box domain binding; actives 2.8% (n = 360,000); Potency, µM, hits mostly inhibitors; Plk1 PBD binding of FITC phosphopeptide, fluorescence polarization; AID 720504; note: series mostly up to about 57 µM; nearly all actives have a fitted effect of over 65% in size
Target sequence (P53350 whole entry, looked up, the tested form may be a part): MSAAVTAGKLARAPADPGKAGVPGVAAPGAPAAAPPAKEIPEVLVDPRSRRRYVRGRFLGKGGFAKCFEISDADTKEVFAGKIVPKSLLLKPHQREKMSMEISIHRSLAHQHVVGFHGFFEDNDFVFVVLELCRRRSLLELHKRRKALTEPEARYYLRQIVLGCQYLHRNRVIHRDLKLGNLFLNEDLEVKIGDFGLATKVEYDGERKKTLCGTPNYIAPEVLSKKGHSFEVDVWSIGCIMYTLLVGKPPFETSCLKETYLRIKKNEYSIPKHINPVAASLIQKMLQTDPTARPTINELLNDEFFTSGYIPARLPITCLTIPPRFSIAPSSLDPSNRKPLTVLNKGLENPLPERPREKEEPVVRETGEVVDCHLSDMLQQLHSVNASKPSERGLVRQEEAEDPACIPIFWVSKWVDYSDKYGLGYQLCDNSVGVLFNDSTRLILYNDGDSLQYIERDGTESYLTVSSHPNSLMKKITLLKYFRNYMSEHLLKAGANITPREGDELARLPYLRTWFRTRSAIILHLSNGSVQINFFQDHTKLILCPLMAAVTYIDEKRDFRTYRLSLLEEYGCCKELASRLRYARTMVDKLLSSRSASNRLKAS
DT40 TDP1 no CPT: qHTS for Inhibitors of human tyrosyl-DNA phosphodiesterase 1 (TDP1): qHTS in cells in absence of CPT | DT40 Tdp1-/- hTDP1 cells, no CPT, ATP luminescence, 48 h | Potency, µM (highest dose often 46.2 µM), actives largely listed as inhibitors | actives 15% (n = 420,000) | AID 686978, 2013; note: nearly all actives have a fitted effect of over 55% in size
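Luminescent ATP content (CellTiter-Glo) served as the growth readout. Knockout chicken DT40 cells expressing human TDP1 were exposed to compounds without camptothecin for a minimum 48 hr at 37 °C.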
GCN5L2 inh: inhibitors of human GCN5L2 histone acetyltransferase; Q92830; actives 0.21% (n = 390,000); AID 504327; GCN5L2 HAT assay, ThioGlo1 CoA-SH fluorescence; Potency, µM (titrated, usually from 58.9 µM), actives largely listed as inhibitors
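Free CoA generated was detected with ThioGlo1 (50uM) fluorescence at Ex340nm/Em540nm, read immediately and after 20 min at room temperature. Enzyme, 20 nM in HEPES pH 7.5 buffer, saw compounds 15 min before adding 75uM H3(1-25) peptide and 70uM acetyl-CoA.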
VDR inh: inhibitors of human vitamin D receptor; VDR-SRC2-3 peptide fluorescence polarization, 2 h; P11473; Potency, µM, most hits filed as inhibitors; AID 504847; actives 0.93% (n = 400,000)
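Reagent solutions, kept cold and dark, are dispensed first; compounds are then pinned in at 23 nl, plates briefly spun, and incubated 2 h at ambient temperature. Inhibition of VDR–SRC2-3 peptide binding is read by fluorescence polarization.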
TDP1 inh: blocks human tyrosyl-DNA phosphodiesterase 1; actives 0.28% (n = 350,000); Potency, µM (top dose mostly 130 µM), actives largely listed as inhibitors; recombinant TDP1, AlphaScreen DNA substrate cleavage; Q9NUW8; AID 485290; note: nearly all actives have a fitted effect of over 40% in size
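Steps: enzyme plus compound, 15 min RT; add biotin/phosphotyrosine-FITC oligonucleotide (15 nM final), react 5 min; add donor/acceptor beads (10 ug/ml final), 10 min; read AlphaScreen. Tdp1 at 1 nM final.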
A number is an active result; . = inactive; ? = inconclusive; / = no result given; [ ] = dose if it differs, or a comment. Compounds with a hit are over-represented: about 18% of the library has one in this group of screens. Calls come from the whole dose curve; as a rule, active = well fitted curve in the direction sought with a large enough effect; inconclusive = small, poorly fitted or top-dose-only effect, or another doubt; inactive = no such curve, though single readings can be large; an effect the other way counts as inactive or inconclusive.

SMILES	DT40 TDP1 CPT	PLK1 PBD inh	DT40 TDP1 no CPT	GCN5L2 inh	VDR inh	TDP1 inh
Cc1cccc(C)c1-n1nnnc1SCc1nc(N)nc(N(C)C)n1	2.31µM	.	2.06µM	/	/	/
COc1cccc(Oc2nc(-c3ccccc3O)nc3ccccc23)c1	.	.	.	.	.	/
CCC(C(=O)O)n1c2ccccc2c2cn[nH]c(=O)c21 (stereo not drawn)	?	.	.	.	.	/
COc1ccc(C(=O)Nc2ccccc2C(=O)OCc2cc(=O)n3c4c(sc3n2)CCCC4)cc1	?	/	?	.	.	.
Cc1ccc(C(=O)N(Cc2ccccc2)C(C)(C)C)cc1C	16.4µM	.	14.6µM	.	.	.
COc1ccc(C)cc1NC(=O)C1CCN(C(=O)c2ccc(C(C)(C)C)cc2)CC1	?	.	18µM	.	.	/
Cc1ccc(C(=O)N/C(=C\c2ccc3c(c2)OCO3)C(=O)Nc2ccc(C(=O)O)cc2)cc1	.	.	.	.	.	.
O=C1C=C(Nc2cccnc2)c2ccccc2C1=O	7.3µM	.	7.3µM	/	.	/
COc1cccc(-c2nc(S(=O)(=O)c3ccc(C)cc3)c(N3CCCCCC3)o2)c1	23.1µM	/	4.61µM	.	.	.
CC(C)c1ccc(OCC(=O)NNC(=S)NC(=O)C2CC2)cc1	?	?	14.6µM	?	.	.
CC(=O)Nc1ccc(NC(=O)c2nc(SCc3ccccc3F)ncc2Cl)cc1	.	/	.	/	/	/
COc1ccc(C2=NN(CN3C(=O)C(=O)c4ccccc43)C(c3ccc(Br)cc3)C2)cc1 (stereo not drawn)	16.4µM	.	6.51µM	.	.	.
Cc1ccc(C)c(N2CCN(C(=O)C3CCCN(S(=O)(=O)c4cccc5nonc45)C3)CC2)c1 (stereo not drawn)	9.2µM	/	6.51µM	.	.	.
CCCCn1c(N)c(N(CCOC)C(=O)COC(=O)CCOc2ccccc2C)c(=O)[nH]c1=O	.	.	.	.	.	.
CCc1ccc(N2CCN(C(=O)N3CCOCC3)CC2)cc1	.	.	.	.	.	.
CC1=NN(c2nc(-c3ccc(C)cc3)cs2)C(=O)C1N=Nc1ccccc1O (stereo not drawn)	4.1µM	.	4.6µM	.	.	.
CCOCCCn1c(SCC(=O)NC(C)(C)C)nc2ccccc2c1=O	.	.	.	.	.	.
COc1ccc(-c2cc(C(=O)OCC(=O)c3ccc(C)cc3)c3cccc(Cl)c3n2)cc1	?	/	?	.	.	/
CCOC(=O)N1CCN(S(=O)(=O)c2ccc([N+](=O)[O-])cc2)CC1	.	.	.	.	.	.
Cc1cc(NC(=O)c2cc(-c3cccc(OCC(C)C)c3)nc3ccccc23)no1	?	.	?	.	.	.
Cc1cc(SCC(=O)c2cccs2)nc2ccccc12	16µM	.	?	.	.	.
CN(C)CCCNC(=S)N1CCC(C(=O)c2ccc(Cl)cc2)CC1	23µM	.	16µM	/	/	/
Nc1ccccc1C(=O)NC1CCCNC1=O (stereo not drawn)	.	.	.	/	.	/
Cc1ccc(-n2nnnc2-c2ccccc2Br)cc1	.	.	.	/	.	/
COC(=O)C1=C(Nc2ccc(C)cc2)C=C(C)C(C(=O)OC)C1c1ccc(OC)cc1 (stereo not drawn)	16.4µM	.	25.9µM	.	.	.
SMILES	DT40 TDP1 CPT	PLK1 PBD inh	DT40 TDP1 no CPT	GCN5L2 inh	VDR inh	TDP1 inh
COc1cc2c(cc1C(F)(F)F)N(C(=O)Nc1cc(F)cc(-c3cccnc3)c1)CC2	4.47µM	/	3.55µM	/	/	.
CC(/C=C/c1ccco1)=N/NC(=O)c1ccc(C)nc1	.	.	.	.	.	/
COc1ccc(N2CCC(CNC(=S)Nc3ccc(C)cc3C)C2)cc1 (stereo not drawn)	?	?	18µM	.	.	.
Cc1occc1C(=O)NNC(=O)Nc1ccc([N+](=O)[O-])cc1	.	.	.	.	.	.
Cc1ccc(S(=O)(=O)CCNC(=O)Cc2ccccc2)cc1	21µM	9.5µM	?	.	56µM	.
COc1cccc(C(=O)Nc2ccc3nc(SCC(=O)N4CCOCC4)sc3c2)c1	15µM	/	13µM	.	.	.

Screening results: PubChem BioAssay, National Center for Advancing Translational Sciences (NCATS)
